Test results taken from PubChem BioAssay (NCATS).
Structures can show the parent of a compound that is named as a salt. Records with an inconclusive call do not appear. A call without a number means that no potency is given here. Calls of active or inactive are those of the source. Unless noted, calls follow the shape of the dose curve; as a rule, active = well fitted curve in the direction sought with a large enough effect; inconclusive = small, poorly fitted or top-dose-only effect, or another doubt; inactive = no such curve, though single readings can be large; an effect the other way counts as inactive or inconclusive. Peptide text beside a SMILES is read from it. * marks the point of attachment. Tfa = O=C(C(F)(F)F)*

Experiments:
[1] = molecular target: Cytochrome P450 3A4 (Homo sapiens) (UniProt P08684); assay: qHTS Assay for Inhibitors and Substrates of Cytochrome P450 3A4 (AID 884); also: nearly all actives have a fitted effect of over 50% in size
Sequence of Cytochrome P450 3A4 (Homo sapiens) (P08684 whole entry, looked up): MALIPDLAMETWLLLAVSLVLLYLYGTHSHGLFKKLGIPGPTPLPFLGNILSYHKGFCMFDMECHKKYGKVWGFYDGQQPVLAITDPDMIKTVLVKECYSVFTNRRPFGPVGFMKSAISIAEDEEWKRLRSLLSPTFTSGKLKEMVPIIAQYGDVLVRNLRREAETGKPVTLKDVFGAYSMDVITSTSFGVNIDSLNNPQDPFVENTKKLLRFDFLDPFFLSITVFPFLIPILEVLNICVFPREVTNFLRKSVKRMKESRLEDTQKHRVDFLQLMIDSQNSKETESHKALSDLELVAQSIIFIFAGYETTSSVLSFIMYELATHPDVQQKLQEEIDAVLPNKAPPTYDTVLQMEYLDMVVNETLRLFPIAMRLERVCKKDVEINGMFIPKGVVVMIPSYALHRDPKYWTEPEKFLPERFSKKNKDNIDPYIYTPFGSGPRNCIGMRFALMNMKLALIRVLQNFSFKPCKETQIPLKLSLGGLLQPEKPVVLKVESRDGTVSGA
How it was run: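 Luminescent readout of luciferin produced by CYP3A4 (20 nM) dealkylation of Luciferin-PPXE, 25 uM (its KM). NADPH-driven reaction ran 60 min at RT after 10 min compound preincubation; data scaled to 57 uM ketoconazole as 100% inhibition.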

[2] = Confirmation and Secondary Assay for Modulators of Hemoglobin Beta Chain Splicing at IVS2 654 locus (AID 910);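 also: HeLa cells stably carrying EGFP split by mutant beta-globin IVS2-654 intron; per-well total GFP intensity by laser scanning cytometry after 2-day treatment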
How it was run: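 Readout: per-well total peak green fluorescence (488 nm ex, 500–520 nm em) from objects 5–250 µm, reflecting correct splicing of an EGFP-654 reporter. Compounds were applied for 2 days at 37 °C to overnight-plated HeLa EGFP-654 cells; controls were DMSO and 500 nM IVS2-654 PNA.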

[3] = Confirmation and Secondary Assay for Modulators of Hemoglobin Beta Chain Splicing at IVS2 705 locus (AID 930);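 also: HeLa cells stably expressing the EGFP-705 splicing reporter; GFP fluorescence per well restored by corrected splicing of the IVS2-705 intron in EGFP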
How it was run: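 Assay measures total GFP intensity per well in HeLa EGFP-705 cells after 2 days with compound; mis-splicing normally truncates EGFP, so fluorescence indicates corrected splicing.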

[4] = qHTS Assay for Lipid Storage Modulators (AID 1519; calls by dose curve); conditions: Drosophila S3 cells, BODIPY lipid droplet/cell ratio, laser cytometry, cells loaded with oleic acid; for activity change, negative = inhibition: at 57.5 µM (top of the series)
How it was run: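 Cells seeded at 5,000 per well were treated with compounds over a concentration series and loaded with oleic acid (400 uM, as added). Lipid droplet fluorescence (488 nm excitation, 500-530 nm channel) was read by laser-scanning cytometry and normalized to 20 uM Triacsin C.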

[5] = molecular target: Ubiquitin carboxyl-terminal hydrolase 1 (Homo sapiens) (UniProt O94782); assay: Inhibitors of USP1/UAF1: Pilot qHTS (AID 504865);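 also: rhodamine fluorescence freed from ubiquitin-rhodamine substrate followed over time; top concentration of the series differs between compounds; nearly all actives have a fitted effect of over 35% in size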
Sequence of Ubiquitin carboxyl-terminal hydrolase 1 (Homo sapiens) (O94782 whole entry, looked up): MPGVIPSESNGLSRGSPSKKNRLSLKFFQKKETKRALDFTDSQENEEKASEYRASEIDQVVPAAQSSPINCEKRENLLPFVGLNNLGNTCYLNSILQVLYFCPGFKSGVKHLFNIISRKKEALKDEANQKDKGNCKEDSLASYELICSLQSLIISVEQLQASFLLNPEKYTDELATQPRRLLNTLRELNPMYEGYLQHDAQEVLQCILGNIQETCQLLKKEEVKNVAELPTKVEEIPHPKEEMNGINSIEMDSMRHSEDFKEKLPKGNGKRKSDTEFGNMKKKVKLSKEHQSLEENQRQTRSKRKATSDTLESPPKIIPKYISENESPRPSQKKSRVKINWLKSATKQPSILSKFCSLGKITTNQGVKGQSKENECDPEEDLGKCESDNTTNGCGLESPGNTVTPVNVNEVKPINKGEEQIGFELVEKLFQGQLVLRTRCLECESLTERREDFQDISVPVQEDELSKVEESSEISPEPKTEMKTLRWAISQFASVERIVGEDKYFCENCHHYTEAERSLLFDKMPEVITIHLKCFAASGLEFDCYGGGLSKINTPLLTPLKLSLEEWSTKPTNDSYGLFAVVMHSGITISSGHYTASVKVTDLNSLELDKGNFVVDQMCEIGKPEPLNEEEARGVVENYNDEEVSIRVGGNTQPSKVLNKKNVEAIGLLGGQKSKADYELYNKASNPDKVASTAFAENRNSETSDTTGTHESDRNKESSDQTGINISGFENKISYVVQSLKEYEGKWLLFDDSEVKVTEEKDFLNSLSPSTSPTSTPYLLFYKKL
How it was run: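 USP1/UAF1 complex (1nM) preincubated with compound 15 min at room temperature, then Ub-Rho substrate (150nM final) added. Fluorescence read kinetically at 480/540 nm, 6 reads every 60 seconds. Buffer: 50mM HEPES pH 7.8, 0.5mM EDTA, 0.1 mg/ml BSA, 1mM TCEP, 0.01% Tween-20.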

[6] = measured here: cell count channel max response
[7] = measured here: lipid channel max response

| SMILES | Potency [1] | Potency [2] | Potency [3] | activity change, negative = inhibition [4] | max response [4, 6] [%] | max response [4, 7] [%] | Potency [5] |
| --- | --- | --- | --- | --- | --- | --- | --- |
| CC(C)C(NC(=O)C(Cc1ccc(O)cc1)NC(=O)C(NC(=O)C(F)(F)F)C(C)C)C(=O)O (stereo not drawn) (Tfa-Val-Tyr-Val-OH; configuration not given here) | inactive | inactive | inactive | 4.31% (inactive) | 0.432 | 4.35 | inactive |
| Cc1c(O)cc(O)c2c(=O)c(-c3ccc(O)cc3)coc12 | inactive | inactive | inactive | 8.55% (inactive) | 16.6 | 28 | inactive |
| COc1ccc(-c2coc3cc(O)ccc3c2=O)c(OC)c1O | inactive | inactive | inactive | -3.58% (inactive) | 12.3 | 2.49 | inactive |
| CCCCCC(CC(=O)O)C(=O)O (stereo not drawn) | inactive | inactive | inactive | 12.5% (inactive) | 21.4 | 35.2 | inactive |
| COc1c(O)cccc1O | inactive | inactive | inactive | 5.35% (inactive) | -1.6 | 5.81 | inactive |
| Nc1nc(Cl)c2ncn(C3OC(CO)C(O)C3O)c2n1 (stereo not drawn) | inactive | inactive | inactive | 1.75% (inactive) | -10 | -7.18 | inactive |
| CCCC(NC(C)C(=O)N1C(C(=O)O)CC2CCCCC21)C(=O)OCC (stereo not drawn) | inactive | inactive | inactive | 9% (inactive) | 4.3 | 11.7 | inactive |
| CC1(C)CC[C@]2(C)CC[C@@]3(C)C(=CCC4[C@@]5(C)CCC(O)C(C)(C)C5CC[C@@]43C)C2C1 (stereo partly drawn) | inactive | inactive | inactive | 3.54% (inactive) | 18 | 24.3 | inactive |
| C[C@]12CCC3c4ccc(O)cc4CCC3C1CC(O)C2O (stereo partly drawn) | inactive | inactive | inactive | -4.9% (inactive) | 6.91 | 3.96 | inactive |
| NC1=NCCN1CC(=O)O | inactive | inactive | inactive | 4.53% (inactive) | 1.34 | 10.9 | inactive |
| CC1(C)OC2C(CO)OC(n3cnc4c(=O)[nH]cnc43)C2O1 (stereo not drawn) | inactive | inactive | inactive | 1.95% (inactive) | 3.64 | 5.67 | inactive |
| C=C(C)C1CC=C(CO)CC1 (stereo not drawn) | inactive | inactive | inactive | 0.669% (inactive) | -1.53 | 1.38 | inactive |
| CC(=O)NC(CCC(=O)O)C(=O)O (stereo not drawn) | inactive | inactive | inactive | 11.4% (inactive) | 14.5 | 27.6 | inactive |
| Nc1ncnc2c1nc(Br)n2C1CC(O)C(CO)O1 (stereo not drawn) | inactive | inactive | inactive | 2.34% (inactive) | 9.06 | 11.8 | inactive |
| CC(C)CCCC(C)C1CCC2C3CC(=O)[C@H]4CC(O)CC[C@]4(C)C3CC[C@@]12C (stereo partly drawn) | inactive | inactive | inactive | -8.35% (inactive) | -5.43 | -14 | inactive |
| CC(=O)NC(CC(=O)O)C(=O)O (stereo not drawn) | inactive | inactive | inactive | 2.97% (inactive) | 13.4 | 18 | inactive |
| COc1ccc(-c2oc3c(CC=C(C)C)c(O[C@H]4OC(CO)C(O)C(O)C4O)cc(O)c3c(=O)c2O[C@@H]2OC(C)C(O)C(O)C2O)cc1 (stereo partly drawn) | inactive | inactive | inactive | 3.91% (inactive) | 22 | 29.5 | inactive |
| [N-]=[N+]=Nc1nc2c(N)ncnc2n1C1OC(CO)C(O)C1O (stereo not drawn) | inactive | inactive | inactive | -16.2% (inactive) | 12.5 | 1.58 | inactive |
| COc1cc2c(cc1OC)C1(O)C(=O)c3ccc(O)c(C(=O)O)c3OC1CO2 (stereo not drawn) | inactive | inactive | inactive | 8.88% (inactive) | 8.21 | 21.1 | inactive |
| CC(C)CC(N)C(=O)NC(C)C(=O)O (stereo not drawn) | inactive | inactive | inactive | 3.3% (inactive) | 18.5 | 21.6 | inactive |
| CC(=O)OCC(OC(C)=O)C(OC(C)=O)C(OC(C)=O)C(OC(C)=O)C(COC(C)=O)OC(C)=O (stereo not drawn) | inactive | inactive | inactive | 10.5% (inactive) | 5.07 | 17.8 | inactive |
| COC(=O)C(C)c1ccc(C(=O)c2cccs2)cc1 (stereo not drawn) | inactive | inactive | inactive | 9.81% (inactive) | -1.55 | 12.4 | inactive |
| CC1=CC2C(C(C)C)CCC(C)(O)C2CC1 (stereo not drawn) | inactive | inactive | inactive | -0.741% (inactive) | -7.33 | -6.55 | inactive |
| CC(C)=CCc1c(O)cc(C)oc1=O | inactive | inactive | inactive | 0.619% (inactive) | 9.29 | 11.1 | inactive |
| NCC1OC(OC2C(N)CC(N)[C@@H](O)[C@@H]2OC2O[C@H](CO)[C@@H](O[C@@H]3OC(CN)C(O)C(O)C3N)C2O)C(N)C(O)C1O (stereo partly drawn) | inactive | inactive | inactive | 9.63% (inactive) | 15.6 | 30 | inactive |

| SMILES | Potency [1] | Potency [2] | Potency [3] | activity change, negative = inhibition [4] | max response [4, 6] [%] | max response [4, 7] [%] | Potency [5] |
| --- | --- | --- | --- | --- | --- | --- | --- |
| CN(C)CC/C=C1/c2ccccc2COc2ccccc21 | inactive | inactive | inactive | 0.286% (inactive) | 3.97 | 10.6 | inactive |
| O=c1[nH]cnc2c1nc(Cl)n2C1OC(CO)C(O)C1O (stereo not drawn) | inactive | inactive | inactive | 3.67% (inactive) | 5.38 | 10.4 | inactive |
| CC(=O)OCC(=O)C1CCC2C3CC=C4CC(O)CC[C@@]4(C)C3CC[C@]12C (stereo partly drawn) | inactive | inactive | inactive | 8.84% (inactive) | 22.6 | 38.3 | inactive |
| C=CCSCC(N)C(=O)O (stereo not drawn) | inactive | inactive | inactive | 7.56% (inactive) | 17.4 | 25.7 | inactive |
| COc1cc(OC)c2c(c1Cl)OC1(C2=O)C(O)=CC(=O)CC1C (stereo not drawn) | inactive | inactive | inactive | 0.55% (inactive) | -1.12 | 2.38 | inactive |
| C/C1=C/CC(C)(C)/C=C/C/C(C)=C/CC1 | inactive | inactive | inactive | 0.556% (inactive) | 16.1 | 16.9 | inactive |
| CCNC(=O)CCC(N)C(=O)O (stereo not drawn) | inactive | inactive | inactive | 2.77% (inactive) | 9.46 | 16.9 | inactive |
| CNC1C(O)C(O)C(CO)O[C@H]1OC1C(O[C@@H]2C(O)C(O)[C@@H](N=C(N)N)C(O)C2N=C(N)N)OC(C)[C@]1(O)C=O (stereo partly drawn) | inactive | inactive | inactive | 11.1% (inactive) | 10.8 | 24.1 | inactive |
| CC1(C)Oc2ccc3ccc(=O)oc3c2CC1O (stereo not drawn) | inactive | inactive | inactive | -1.55% (inactive) | 16 | 13.9 | inactive |
| Nc1nc2c([nH]c(=O)n2C2OC(CO)C(O)C2O)c(=O)[nH]1 (stereo not drawn) | inactive | inactive | inactive | 1.54% (inactive) | 9.74 | 13.6 | inactive |
| COc1ccc(C(=O)c2ccccc2)c(O)c1O | inactive | inactive | inactive | 1.94% (inactive) | -24.4 | -18 | inactive |
| CCN1CCN(C(=O)NC(C(=O)NC2C(=O)N3C2SC(C)(C)C3C(=O)O)c2ccccc2)C(=O)C1=O (stereo not drawn) | inactive | inactive | inactive | 7.43% (inactive) | -3.83 | 0.752 | inactive |
| Nc1nc2c(ncn2C2OC(CO)CC2O)c(=O)[nH]1 (stereo not drawn) | inactive | inactive | inactive | 6.37% (inactive) | 3.55 | 10.6 | inactive |
| CC(=O)OCC1OC(n2c(Br)nc3c(=O)[nH]c(N)nc32)C(OC(C)=O)C1OC(C)=O (stereo not drawn) | inactive | inactive | inactive | 1.02% (inactive) | 9.1 | 10.5 | inactive |
| O=c1[nH]c(=O)c2nc(Br)n(C3OC(CO)C(O)C3O)c2[nH]1 (stereo not drawn) | inactive | inactive | inactive | 6.72% (inactive) | 5.7 | 13 | inactive |
| CC(=O)Oc1ccc2c(c1)CCC1C2CC[C@@]2(C)C1CC(OC(C)=O)C2OC(C)=O (stereo partly drawn) | inactive | inactive | inactive | 5.31% (inactive) | 10.1 | 17.4 | inactive |
| O=C(Oc1cc(OC(=O)c2ccccc2)c2c(c1)OC(c1ccc(OC(=O)c3ccccc3)c(OC(=O)c3ccccc3)c1)[C@@H](OC(=O)c1ccccc1)C2)c1ccccc1 (stereo partly drawn) | inactive | inactive | inactive | -8.04% (inactive) | 23.3 | 15.7 | inactive |
| OCC1O[C@@H](OC2C(O)C(CO)O[C@@]2(CO)O[C@@H]2OC(CO)C(O)C(O)C2O)C(O)C(O)C1O (stereo partly drawn) | inactive | inactive | inactive | 4.82% (inactive) | 0.0409 | 4.57 | inactive |
| CC(=O)O[C@]1(C)CC[C@]23CC1C(C)(C)C2CC[C@@H]3C (stereo partly drawn) | inactive | inactive | inactive | 3.63% (inactive) | 7.64 | 13.6 | inactive |
| CNC1C(O)[C@@H]2OC(O[C@@H]3C(O)C(O)C(N)C[C@H]3N)C(N)C[C@H]2O[C@H]1O[C@@H]1OC(CO)C(N)C(O)C1O (stereo partly drawn) | inactive | inactive | inactive | 6.47% (inactive) | 16.9 | 24.6 | inactive |
| CC1CCC2(OC1)OC1CC3C4CC[C@@H]5CC(O)CC[C@@]5(C)C4CC(=O)[C@]3(C)C1C2C (stereo partly drawn) | inactive | inactive | inactive | 9.56% (inactive) | 0.354 | 13.1 | inactive |
| C[N+]1(C)CC(O)[C@H](C(=O)[O-])C1 (stereo partly drawn) | inactive | inactive | inactive | 1.35% (inactive) | 0.129 | 0.467 | inactive |
| NCC1CCCCC1CC(=O)O (stereo not drawn) | inactive | inactive | inactive | 5.88% (inactive) | 16.7 | 26.7 | inactive |
| CC(=O)OCC1OC(n2cnc3c(=O)[nH]cnc32)C(OC(C)=O)C1OC(C)=O (stereo not drawn) | inactive | inactive | inactive | 3.9% (inactive) | 9.07 | 13.2 | inactive |
